Results on 6 molecules are retold here after PubChem BioAssay AID1963322 (National Center for Advancing Translational Sciences (NCATS), 2024).

Results filed as inconclusive are left out. Where a call stands in place of a potency, no number is given. Calls of active or inactive are those of the source. Calls follow the shape of the full dose curve.

The target of this assay is cAMP-dependent protein kinase catalytic subunit alpha (Homo sapiens) (UniProt P17612). In words: Protein Kinase A (PKA-HiBiT) SDR gain of signal screen. The settings on record: PKA-HiBiT structural dynamics response (SDR), luminescence gain of signal; series mostly up to 32.9 µM. The source says: National Center for Advancing Translational Sciences (NCATS),
National Institute of Health (NIH), Maryland
Discovery and optimization of novel protein-binding ligands underlies many of the methods and applications of biology, drug discovery, clinical diagnostics, and environmental toxicology. Assays for detecting the interaction of, for example, a molecule with a macromolecular target also referred to here as the target of interest (TOI) is dependent on a compatible output technology. Depending on the nature and knowledge surrounding the TOI, whether a receptor, enzyme, regulatory subunit or scaffold, or a sequence-defined nucleic acid folded into a complex tertiary structure, assay strategies can vary widely.
Here we exploit ligand-biased changes in the structural dynamics of the target protein to control reporter alpha complementation allowing a non-competitive, non-functional, non-separation measure of ligand-target interaction.
Using a chemical library of >1,200 compounds enriched for scaffolds known to be associated with the inhibition of firefly luciferase (FLuc) activity (PubChem AIDs 2309) we first illustrate and compare the Structural Dynamics Response (SDR) assay vs. the standard functional FLuc enzyme assay (2). Secondly, we show the specificity and sensitivity of the SDR for the Abelson tyrosine kinase (ABL1) compared to the serine/threonine protein kinase A, using an enriched chemical library of 128 compounds selected, in part, for activity annotated with ABL1 kinase activity using the Pharos database (3).
(1) A. S. Dixon et al., NanoLuc Complementation Reporter Optimized for Accurate Measurement of Protein Interactions in Cells. ACS Chem Biol 11, 400-408 (2016).
Chemistry & Biology, 19, 1060 - 1072 (2012).
(3) K. J. Kelleher et al., Pharos 2023: an integrated resource for the understudied human proteome. Nucleic Acids Res 51, D1405-D1416 (2023).
PROTOCOL TABLE (as described by Inglese J, Shamu CE and Guy RK. 2007)
SEQUENCE No. (e.g., 1, 2, 3, etc.); […] (e.g., C. elegans, Compounds, Incubation, Read, etc.); VALUE and DESCRIPTION.
1. Reagent. Dispense 4 uL PKA-N-HiBiT enzyme per well at a final enzyme concentration of 10 nM in buffer into columns 2-48 of four replicate Greiner 1536-well white,solid bottom high base, medium plates per assay. Dispense respective buffer without enzyme at 4 uL/well in column 1 of assay plates using BioRaptr 2.
2. Compounds. Library compounds added at 23 nL/well by pin transfer. DMSO neutral control and H-89 positive control added at 25 nL/well, transfer by Mosquito dispenser.
3. Incubation. Incubate enzyme and compounds at room temperature for 30 min, protect from light.
4. Reagent. (SDR assay) Add 3 uL/well of Nano-Glo HiBiT reagent (Promega) to assay plates.
5. Incubation. (SDR assay) Incubate enzyme solution HiBiT reagent at room temperature for 10 min, protected from light.
6. Detector. (SDR assay) Luminescence measured using CCD-based camera (ViewLux) with settings as follows: Exposure, 1 sec; Gain, High; Speed, Slow; Binning, 2X.
In general terms: The HiBiT peptide binds its large partner to form an active luciferase.
For the molecule `Cc1[nH]nc2ccc(-c3cncc(OC[C@@H](N)Cc4c[nH]c5ccccc45)c3)cc12`, the Potency was 197 nM (active).

As to `C/C(O)=C(\C#N)C(=O)Nc1cc(Br)ccc1Br`, the Potency result was “inactive”.

For the molecule `O=[N+]([O-])O[C@H]1CO[C@H]2[C@@H]1OC[C@H]2O[N+](=O)[O-]`, the Potency result is “inactive”.

Regarding `N#Cc1cn([C@@H]2O[C@H](CO)[C@H](O)[C@@H]2O)c2ncnc(N)c12`, the Potency result was “inactive”.

As for `CCNC(=O)C[C@@H]1N=C(c2ccc(Cl)cc2)c2cc(OC)ccc2-n2c(C)nnc21`, the Potency entry is “inactive”.

On to `O=C(NCCCNc1nc(Nc2ccc(N3CCOCC3)cc2)ncc1C1CC1)C1CCC1`, for which the Potency result was “inactive”.
